The results in this text go back to the supplement of paper PMC6555819.

Assay in all cases: PBM binding z-score (relative to random genomic background probes); higher = stronger binding; sequences stand for … in GC…GCGATTGACAGCGTAGAATGAAGG
The test system of test [1] is RARb homodimer (NR concentration 270 nM). The method, boiled down: (§1)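 Ligand-free nuclear receptor dimers were applied to custom Agilent 4×180K protein-binding microarrays whose double-stranded probes carried direct-repeat seeds, single-nucleotide variants, half-site ablations and random human genomic background sequences in 34-nt variable regions. Incubation lasted 1 h. Binding z-scores were computed against the random background probes from regression-normalized fluorescence.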

The subject of test [2] is RARg:RXRa (NR concentration 270 nM, RXRa partner concentration 90 nM). The method, boiled down:
as §1

The subject of test [3] is RARg homodimer (NR concentration 270 nM). The method, boiled down:
as §1

Test [4] has as its system RXRa DBDmut IVT, anti-RXR (DBD mutation: RXRa K156A/R161A, NR concentration 90 nM). The method, boiled down: as §1
Test [5] has as its system RXRa homodimer (NR concentration 180 nM). The method, boiled down: as §1
In test [6] the test system is THRa:RXRa (NR concentration 90 nM, RXRa partner concentration 90 nM). The method, boiled down: as §1
The subject of test [7] is THRa homodimer (NR concentration 90 nM). The method, boiled down: as §1
Test [8] deals with VDR homodimer (NR concentration 270 nM). The method, boiled down:
as §1

With TAGCCCAGGTCATGGGCCAGTATACCACGCGAAC, the PBM binding z-score is 2.61 in test [1]; 4.42 in test [2]; 4.43 in test [3]; 0.576 in test [4]; 4.06 in test [5]; 3.69 in test [6]. Besides, the values for the PBM binding z-score in test [7] and in test [8] were 2.3 and 1.08, respectively.
Regarding CGTCCAAAGTCAATGCTAGGTCAGTGAAAGCATT, the PBM binding z-score in test [1] was found to be 2.39; in test [2], 2.4; in test [3] it was 1.31; in test [4], 0.43; in test [5], 0.344; in test [6], 2.01. For the same sequence, the values for the PBM binding z-score in test [7] and in test [8] were 0.698 and 0.435, respectively.
With TCTTGTAGATCAATAGAGGTTACGAAAGTGCGCT, the PBM binding z-score in test [1] was found to be 1.7; in test [2], 1.05; in test [3], 0.657; in test [4] it was 0.65; in test [5] it was 1.54; in test [6], 2.75. For the same sequence, the results for the PBM binding z-score in test [7] and in test [8] were 0.12 and 0.507, respectively.
GCTTGTAGTTCAAGGTTAAGAAAGACTAAGCTAA: the PBM binding z-score in test [1] turned out to be 1.6; in test [2], 2.24; in test [3] it was 2.5; in test [4] it was 1.91; in test [5], 2.17; in test [6] it was 2.09. Further, the PBM binding z-score was 0.091 in test [7] and 0.851 in test [8].
As for GCTTACGGGTCAAAGGTTTTAGCATGAATAGAAT, the PBM binding z-score was 2.53 in test [1]; 4.83 in test [2]; 4.15 in test [3]; 2.2 in test [4]; 6.49 in test [5]; 2.76 in test [6]. For the same sequence, the PBM binding z-score in test [7] was -0.137; in test [8], 1.41.
Turning to CCAGCCAGGTGAGAAGGTAACTCAGCCTCGATTA, the PBM binding z-score in test [1] was 0.235; in test [2] it was 0.0253; in test [3] it was 0.00676; in test [4] it was -0.801; in test [5], 0.0434; in test [6], 0.621. The values for the PBM binding z-score in test [7] and in test [8] were 0.306 and -0.441, respectively.
Consider TCTTGTAGATCAATAGAGGTTAAGAGAGTGCGCT, for which the PBM binding z-score in test [1] came out at 1.02; in test [2], 0.864; in test [3], 0.443; in test [4], 0.589; in test [5], 1.46; in test [6], 2.56. Besides, the PBM binding z-score is -0.485 in test [7] and 0.473 in test [8].
